The source of these data is the supplement of paper PMC13380429.

Assay [1] has as its system Vero E6 infected with SARS-CoV-2. Kind of assay: morphology score (similarity to uninfected cells); higher = more like uninfected cells. The settings on record: 24 h.
The test system is the same in assay [2]. Kind of assay: SARS-CoV-2 infection rate relative to infected DMSO; higher = more infection, active = 60 or less. To be noted: 24 h.

The structures appear in SMILES notation.

The compound `COc1cc(-c2ncn(/C=C\C(=O)OC(C)C)n2)cc(C(F)(F)F)c1` (10 µM) displayed a morphology score in assay [1] of -0.358. For the same compound, in assay [2], the SARS-CoV-2 infection rate was 114% (inactive).

In assay [1], `CN(C)c1ccccc1CN1CCCN(Cc2ccccc2N(C)C)C1c1ccncc1` (10 µM) displayed a morphology score of 0.576. The SARS-CoV-2 infection rate in assay [2] is 42% (active).

For `Cc1cnc(-c2cnc(NCCNc3ccc(C#N)cn3)nc2-c2ccc(Cl)cc2Cl)[nH]1` (0.833333 µM), in assay [1], the morphology score is -0.0902. Moreover, the SARS-CoV-2 infection rate in assay [2] was 108% (inactive).

The compound `Cc1cc(NC(=O)NCCN2CCC(O)(Cc3ccccc3)CC2)c2ccccc2n1` [palosuran] (10 µM) had a morphology score in assay [1] of -0.00351. Besides, the SARS-CoV-2 infection rate in assay [2] is 112% (inactive).

`O=C(CNC(=O)c1ccc(Cl)cc1)NO` [benurestat] (10 µM) showed a morphology score in assay [1] of 0.153. Besides, the SARS-CoV-2 infection rate in assay [2] was 114% (inactive).

With `C[N+](C)(CCOc1ccccc1)Cc1ccccc1` [bephenium-hydroxynaphthoate] (10 µM), the morphology score in assay [1] was found to be 0.171. Moreover, the SARS-CoV-2 infection rate in assay [2] is 94.5% (inactive).

Consider `C[C@]12CC[C@H]3[C@@H](CC[C@]4(O)C[C@@H](O)CC[C@]34C=O)[C@@]1(O)CC[C@@H]2C1=CC(=O)OC1` [K-strophanthidin] (0.833333 µM), for which the morphology score in assay [1] was 0.0264. In addition, the SARS-CoV-2 infection rate in assay [2] was 92% (inactive).

For the compound `O[C@H]1[C@H](O)[C@@H](O)CN2CC[C@H](O)[C@H]12` [castanospermine] (10 µM), in assay [1], the morphology score is -0.18. Further, the SARS-CoV-2 infection rate in assay [2] is 112% (inactive).

As for `CC(C)CN(C[C@@H](O)[C@H](Cc1ccccc1)NC(=O)O[C@H]1CO[C@H]2OCC[C@H]21)S(=O)(=O)c1ccc(N)cc1` [darunavir] (10 µM), the morphology score in assay [1] was 0.156. The SARS-CoV-2 infection rate in assay [2] was 107% (inactive).

Compound `Cc1nn(C)c2c1C(c1cccc(Cl)c1)=NCCN2` [zometapine] (10 µM) registered a morphology score in assay [1] of 0.136. For the same compound, the SARS-CoV-2 infection rate in assay [2] is 104% (inactive).

`CCC1=C(C)CN(C(=O)NCCc2ccc(S(=O)(=O)NC(=O)N[C@H]3CC[C@H](C)CC3)cc2)C1=O` [glimepiride] (10 µM): the morphology score in assay [1] turned out to be 0.152. Also, the SARS-CoV-2 infection rate in assay [2] is 99% (inactive).

Turning to `CNC(=O)Oc1cccc2ccccc12` [carbaril] (10 µM), the morphology score in assay [1] is 0.025. The SARS-CoV-2 infection rate in assay [2] was 101% (inactive).

For `CN(C)/N=N/c1[nH]cnc1C(N)=O` [dacarbazine] (10 µM), in assay [1], the morphology score is 0.135. Also, the SARS-CoV-2 infection rate in assay [2] was 87% (inactive).

In the case of `CNC(=O)c1ccc(N2C(=S)N(c3cnc(C#N)c(C(F)(F)F)c3)C(=O)C23CCC3)cc1F` [apalutamide] (10 µM), the morphology score in assay [1] stood at 0.0169. In addition, the SARS-CoV-2 infection rate in assay [2] is 109% (inactive).

Consider `CC(=O)O[C@@]12CO[C@@H]1C[C@H](O)[C@@]1(C)C(=O)[C@H](O)C3=C(C)[C@@H](O)C[C@@](O)([C@@H](OC(=O)c4ccccc4)[C@H]21)C3(C)C` [10-deacetylbaccatin] (10 µM), for which the morphology score in assay [1] came to 0.18. In addition, the SARS-CoV-2 infection rate in assay [2] is 109% (inactive).

Take `O=S(=O)(O)CCS` [mesna] (10 µM): the morphology score in assay [1] amounted to 0.157. In assay [2], the SARS-CoV-2 infection rate is 109% (inactive).

In assay [1], `CC(=O)OC[C@H]1O[C@@](COC(C)=O)(O[C@H]2O[C@H](COC(C)=O)[C@@H](OC(C)=O)[C@H](OC(C)=O)[C@H]2OC(C)=O)[C@@H](OC(C)=O)[C@@H]1OC(C)=O` [sucrose-octaacetate] (10 µM) showed a morphology score of 0.0471. For the same compound, the SARS-CoV-2 infection rate in assay [2] is 103% (inactive).

On to `CCC1(c2ccccc2)C(=O)N(COC)C(=O)N(COC)C1=O` [eterobarb] (10 µM), for which the morphology score in assay [1] was -0.0955. Moreover, the SARS-CoV-2 infection rate in assay [2] was 106% (inactive).

In assay [1], `NC(=O)c1ncn([C@@H]2O[C@H](CO)[C@@H](O)[C@H]2O)c1O` [mizoribine] (10 µM) returned a morphology score of 0.0626. Besides, in assay [2], the SARS-CoV-2 infection rate was 112% (inactive).

In assay [1], `Cc1cccc(Cc2c[nH]cn2)c1C` [detomidine] (10 µM) yielded a morphology score of -0.193. Besides, the SARS-CoV-2 infection rate in assay [2] was 116% (inactive).

With `C(#Cc1nc2ncccc2nc1OCCN1CCCC1)c1ccccc1` (0.833333 µM), in assay [1], the morphology score was 0.0988. For the same compound, the SARS-CoV-2 infection rate in assay [2] is 86% (inactive).

For the compound `CC(=O)N(C)c1cc(-c2ccnc3c(C(=O)c4cccs4)cnn23)ccc1F` [lorediplon] (10 µM), in assay [1], the morphology score is -0.126. The SARS-CoV-2 infection rate in assay [2] is 112% (inactive).

`N[C@@H](CSS(=O)(=O)O)C(=O)O` [S-sulfo-L-cysteine] (10 µM): the morphology score in assay [1] stood at 0.254. For the same compound, the SARS-CoV-2 infection rate in assay [2] was 90% (inactive).

Turning to `CNC[C@@H]1CC[C@@H](N)[C@@H](O[C@H]2[C@H](O)[C@@H](O[C@H]3OC[C@](C)(O)[C@H](NC)[C@H]3O)[C@H](N)C[C@@H]2N)O1` [micronomicin] (10 µM), the morphology score in assay [1] was 0.0697. Besides, the SARS-CoV-2 infection rate in assay [2] is 96% (inactive).

For the compound `C/N=C(/NC#N)NCCSCc1csc(NC(=N)N)n1` [tiotidine] (10 µM), the morphology score in assay [1] was 0.11. Also, the SARS-CoV-2 infection rate in assay [2] was 98% (inactive).

Compound `CC(COc1ccccc1)NC(C)C(O)c1ccc(O)cc1` (stereo not given) [isoxsuprine] (10 µM) showed a morphology score in assay [1] of 0.0115. For the same compound, in assay [2], the SARS-CoV-2 infection rate was 109% (inactive).

Compound `O=C(NCCN1CCN(c2ncccn2)CC1)C12CC3CC(CC(C3)C1)C2` [adatanserin] (10 µM) registered a morphology score in assay [1] of 0.159. Besides, the SARS-CoV-2 infection rate in assay [2] is 109% (inactive).

For `O=C(CCCN1CCN(c2ccccn2)CC1)c1ccc(F)cc1` [azaperone] (10 µM), the morphology score in assay [1] worked out at 0.13. Besides, the SARS-CoV-2 infection rate in assay [2] was 83% (inactive).

As for `CC[C@@H](CO)NC(=O)[C@@H]1C=C2c3cccc4[nH]cc(c34)C[C@H]2N(C)C1` [methylergometrine] (10 µM), the morphology score in assay [1] worked out at 0.112. Besides, the SARS-CoV-2 infection rate in assay [2] was 96.5% (inactive).

In assay [1], `Cc1cccc(/C=C/c2ccccc2)n1` (10 µM) had a morphology score of 0.0753. Moreover, the SARS-CoV-2 infection rate in assay [2] is 98% (inactive).
